# Measured values published in article PMC7862700, “An all-to-all approach to the identification of sequence-specific readers for epigenetic DNA modifications on cytosine”.
# Key:
# Assay in all cases: DAPPL (digital affinity profiling via proximity ligation, sequencing); 10 mM Tris-HCl pH 7.5, 50 mM NaCl, 1 mM DTT, 4% glycerol, room temperature, 30 min; GST-TFs on glutathione beads, 16-mer random dsDNA library, 0.1% formaldehyde crosslink after washing; high values mean tight binding
# [1] = target: T1, FLI1 (Homo sapiens, UniProt Q01543 1-452); conditions: protein: recombinant; tags: N-terminal GST; dsDNA, one strand shown
# T1 sequence: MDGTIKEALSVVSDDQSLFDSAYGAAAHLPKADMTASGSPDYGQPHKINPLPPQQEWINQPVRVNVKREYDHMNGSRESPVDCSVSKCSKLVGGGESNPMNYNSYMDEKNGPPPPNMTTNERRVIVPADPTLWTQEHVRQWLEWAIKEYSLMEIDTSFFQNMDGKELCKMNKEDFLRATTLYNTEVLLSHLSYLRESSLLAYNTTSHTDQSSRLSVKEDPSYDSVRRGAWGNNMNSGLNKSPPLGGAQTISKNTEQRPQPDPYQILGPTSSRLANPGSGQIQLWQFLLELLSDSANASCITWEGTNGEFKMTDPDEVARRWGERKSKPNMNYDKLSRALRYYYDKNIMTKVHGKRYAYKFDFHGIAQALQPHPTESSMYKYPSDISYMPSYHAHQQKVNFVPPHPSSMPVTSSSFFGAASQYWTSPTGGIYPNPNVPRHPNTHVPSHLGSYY
# How it was run: (§1)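 GST fusions of human transcription factors were expressed in yeast and captured with glutathione beads. Once given DNA barcodes and pooled alongside a tag-only sample, they were incubated for 30 min at room temperature with 200 nmole of a random double-stranded 16-mer DNA library in Tris/NaCl/DTT/glycerol buffer, then washed, crosslinked (0.1% formaldehyde), proximity-ligated, PCR-amplified and sequenced on an Illumina NextSeq500. The binding signal of each hexamer is its read frequency for a factor divided by its frequency for the tag-only sample.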
# [2] = target: T2, ELK1 (Homo sapiens, UniProt P19419 1-428); conditions: protein: recombinant; tags: N-terminal GST; dsDNA, one strand shown
# T2 sequence: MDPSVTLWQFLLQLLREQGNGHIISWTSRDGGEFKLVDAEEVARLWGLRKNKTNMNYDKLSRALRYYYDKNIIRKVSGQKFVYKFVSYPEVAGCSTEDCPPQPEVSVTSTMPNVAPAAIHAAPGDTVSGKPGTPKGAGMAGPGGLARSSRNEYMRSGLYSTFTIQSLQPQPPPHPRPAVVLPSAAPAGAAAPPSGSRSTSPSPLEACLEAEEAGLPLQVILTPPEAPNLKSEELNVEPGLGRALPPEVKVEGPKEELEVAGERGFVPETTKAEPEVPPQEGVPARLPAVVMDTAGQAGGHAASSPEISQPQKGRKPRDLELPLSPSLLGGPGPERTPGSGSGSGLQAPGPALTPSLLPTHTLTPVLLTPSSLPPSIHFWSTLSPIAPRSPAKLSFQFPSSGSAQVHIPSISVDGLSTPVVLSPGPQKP
# How it was run: as §1
# [3] = target: T3, GABPA (Homo sapiens, UniProt Q06546 1-454); conditions: protein: recombinant; tags: N-terminal GST; dsDNA, one strand shown
# T3 sequence: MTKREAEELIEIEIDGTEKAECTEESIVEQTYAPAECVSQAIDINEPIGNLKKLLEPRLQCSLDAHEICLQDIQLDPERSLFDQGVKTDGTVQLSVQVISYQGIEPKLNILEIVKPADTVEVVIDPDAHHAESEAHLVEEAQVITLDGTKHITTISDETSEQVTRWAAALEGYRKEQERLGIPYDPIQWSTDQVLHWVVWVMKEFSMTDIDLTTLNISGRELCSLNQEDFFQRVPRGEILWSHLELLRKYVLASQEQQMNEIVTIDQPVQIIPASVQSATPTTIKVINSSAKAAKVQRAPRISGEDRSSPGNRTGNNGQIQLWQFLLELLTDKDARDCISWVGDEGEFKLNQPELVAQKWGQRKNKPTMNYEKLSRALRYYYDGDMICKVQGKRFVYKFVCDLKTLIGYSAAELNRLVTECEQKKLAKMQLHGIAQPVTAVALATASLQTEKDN
# How it was run: as §1
# [4] = target: T4, ERG (Homo sapiens, UniProt P11308 1-479); conditions: protein: recombinant; tags: N-terminal GST; dsDNA, one strand shown
# T4 sequence: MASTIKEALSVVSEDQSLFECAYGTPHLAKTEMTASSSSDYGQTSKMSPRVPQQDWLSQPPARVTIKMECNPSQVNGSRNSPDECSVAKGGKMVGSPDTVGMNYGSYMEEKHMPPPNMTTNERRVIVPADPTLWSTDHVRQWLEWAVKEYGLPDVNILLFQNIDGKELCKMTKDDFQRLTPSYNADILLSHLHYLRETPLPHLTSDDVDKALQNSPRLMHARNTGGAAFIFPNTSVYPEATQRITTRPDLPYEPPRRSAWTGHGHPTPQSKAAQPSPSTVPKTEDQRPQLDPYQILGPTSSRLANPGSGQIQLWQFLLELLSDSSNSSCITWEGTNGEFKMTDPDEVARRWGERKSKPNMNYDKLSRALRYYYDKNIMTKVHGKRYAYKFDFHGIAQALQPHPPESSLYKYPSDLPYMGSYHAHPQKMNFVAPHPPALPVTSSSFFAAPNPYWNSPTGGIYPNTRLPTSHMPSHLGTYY
# How it was run: as §1
# [5] = target: ELF1 (Homo sapiens, UniProt P32519 1-619); conditions: protein: recombinant; tags: N-terminal GST; dsDNA, one strand shown
# How it was run: as §1
# [6] = target: T5, EHF (Homo sapiens, UniProt Q9NZC4 1-300); conditions: protein: recombinant; tags: N-terminal GST; dsDNA, one strand shown
# T5 sequence: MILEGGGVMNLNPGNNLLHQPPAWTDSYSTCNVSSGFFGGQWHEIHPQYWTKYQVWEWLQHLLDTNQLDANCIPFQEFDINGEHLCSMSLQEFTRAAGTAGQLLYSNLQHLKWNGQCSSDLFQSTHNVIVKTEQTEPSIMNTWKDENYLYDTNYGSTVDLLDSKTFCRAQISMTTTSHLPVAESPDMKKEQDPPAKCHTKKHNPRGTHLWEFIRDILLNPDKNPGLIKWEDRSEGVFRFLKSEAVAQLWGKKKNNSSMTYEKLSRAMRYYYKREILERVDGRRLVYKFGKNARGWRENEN
# How it was run: as §1
# [7] = target: SPI1 (Homo sapiens, UniProt P17947 1-270); conditions: protein: recombinant; tags: N-terminal GST; dsDNA, one strand shown
# How it was run: as §1
# [8] = target: SPIB (Homo sapiens, UniProt Q01892 1-262); conditions: protein: recombinant; tags: N-terminal GST; dsDNA, one strand shown
# How it was run: as §1
# [9] = target: T6, ELK3 (Homo sapiens, UniProt P41970 1-407); conditions: protein: recombinant; tags: N-terminal GST; dsDNA, one strand shown
# T6 sequence: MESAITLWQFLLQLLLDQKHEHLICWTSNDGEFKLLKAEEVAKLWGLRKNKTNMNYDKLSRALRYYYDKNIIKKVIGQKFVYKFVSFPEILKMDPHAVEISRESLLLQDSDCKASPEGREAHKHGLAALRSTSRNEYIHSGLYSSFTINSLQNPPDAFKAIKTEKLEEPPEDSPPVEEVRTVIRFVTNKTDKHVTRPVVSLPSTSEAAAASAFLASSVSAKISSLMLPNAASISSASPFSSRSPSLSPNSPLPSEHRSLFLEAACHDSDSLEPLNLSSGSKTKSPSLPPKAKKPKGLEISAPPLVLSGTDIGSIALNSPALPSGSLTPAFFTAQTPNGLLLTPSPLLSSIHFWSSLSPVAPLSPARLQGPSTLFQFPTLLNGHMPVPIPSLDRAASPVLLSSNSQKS
# How it was run: as §1
# [10] = target: T7, FEV (Homo sapiens, UniProt Q99581 1-238); conditions: protein: recombinant; tags: N-terminal GST; dsDNA, one strand shown
# T7 sequence: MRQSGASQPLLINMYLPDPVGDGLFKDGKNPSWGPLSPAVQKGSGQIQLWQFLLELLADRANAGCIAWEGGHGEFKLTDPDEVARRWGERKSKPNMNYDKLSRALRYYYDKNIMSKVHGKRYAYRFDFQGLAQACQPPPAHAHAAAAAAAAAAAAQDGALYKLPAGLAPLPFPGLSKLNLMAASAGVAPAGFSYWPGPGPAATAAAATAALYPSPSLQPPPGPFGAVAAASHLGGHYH
# How it was run: as §1
# [11] = target: ETV5 (Homo sapiens, UniProt P41161 1-510); conditions: protein: recombinant; tags: N-terminal GST; dsDNA, one strand shown
# How it was run: as §1
# [12] = target: HSF1 (Homo sapiens, UniProt Q00613 1-529); conditions: protein: recombinant; tags: N-terminal GST; chain copies: 3; dsDNA, one strand shown
# How it was run: as §1
# [13] = target: T8, SPIC (Homo sapiens, UniProt Q8N5J4 1-248); conditions: protein: recombinant; tags: N-terminal GST; dsDNA, one strand shown
# T8 sequence: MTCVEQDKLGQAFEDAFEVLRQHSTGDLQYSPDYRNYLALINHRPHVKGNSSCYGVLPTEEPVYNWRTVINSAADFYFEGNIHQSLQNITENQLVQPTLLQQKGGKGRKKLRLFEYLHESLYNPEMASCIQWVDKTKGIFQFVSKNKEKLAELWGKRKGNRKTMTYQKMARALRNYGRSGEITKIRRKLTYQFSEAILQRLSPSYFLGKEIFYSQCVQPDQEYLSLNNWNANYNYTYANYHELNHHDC
# How it was run: as §1
# [14] = target: ELF4 (Homo sapiens, UniProt Q99607 1-663); conditions: protein: recombinant; tags: N-terminal GST; dsDNA, one strand shown
# How it was run: as §1
# [15] = target: T9, ELK4 (Homo sapiens, UniProt P28324-2 1-405); conditions: protein: recombinant; tags: N-terminal GST; dsDNA, one strand shown
# T9 sequence: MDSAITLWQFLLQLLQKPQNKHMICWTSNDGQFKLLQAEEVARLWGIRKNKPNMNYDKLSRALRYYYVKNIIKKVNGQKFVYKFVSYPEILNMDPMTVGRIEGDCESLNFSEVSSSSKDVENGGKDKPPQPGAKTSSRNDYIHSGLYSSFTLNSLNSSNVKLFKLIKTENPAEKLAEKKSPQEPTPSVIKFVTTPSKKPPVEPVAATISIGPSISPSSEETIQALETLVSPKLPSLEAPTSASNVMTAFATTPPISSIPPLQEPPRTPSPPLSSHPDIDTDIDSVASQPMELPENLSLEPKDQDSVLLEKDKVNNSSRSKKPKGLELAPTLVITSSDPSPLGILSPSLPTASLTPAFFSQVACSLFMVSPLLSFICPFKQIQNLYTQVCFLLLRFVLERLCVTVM
# How it was run: as §1
# [16] = target: T10, ETV2 (Homo sapiens, UniProt O00321 1-342); conditions: protein: recombinant; tags: N-terminal GST; dsDNA, one strand shown
# T10 sequence: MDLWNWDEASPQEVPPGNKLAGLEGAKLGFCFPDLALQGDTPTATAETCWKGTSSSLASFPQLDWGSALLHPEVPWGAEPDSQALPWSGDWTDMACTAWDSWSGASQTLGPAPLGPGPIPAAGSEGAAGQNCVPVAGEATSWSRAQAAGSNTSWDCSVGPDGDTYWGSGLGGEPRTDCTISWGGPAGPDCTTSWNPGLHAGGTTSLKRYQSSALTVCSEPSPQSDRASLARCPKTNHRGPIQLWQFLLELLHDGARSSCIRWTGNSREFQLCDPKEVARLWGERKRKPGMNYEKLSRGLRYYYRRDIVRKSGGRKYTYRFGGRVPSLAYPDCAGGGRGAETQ
# How it was run: as §1
# [17] = target: T11, ELF3 (Homo sapiens, UniProt P78545 1-371); conditions: protein: recombinant; tags: N-terminal GST; dsDNA, one strand shown
# T11 sequence: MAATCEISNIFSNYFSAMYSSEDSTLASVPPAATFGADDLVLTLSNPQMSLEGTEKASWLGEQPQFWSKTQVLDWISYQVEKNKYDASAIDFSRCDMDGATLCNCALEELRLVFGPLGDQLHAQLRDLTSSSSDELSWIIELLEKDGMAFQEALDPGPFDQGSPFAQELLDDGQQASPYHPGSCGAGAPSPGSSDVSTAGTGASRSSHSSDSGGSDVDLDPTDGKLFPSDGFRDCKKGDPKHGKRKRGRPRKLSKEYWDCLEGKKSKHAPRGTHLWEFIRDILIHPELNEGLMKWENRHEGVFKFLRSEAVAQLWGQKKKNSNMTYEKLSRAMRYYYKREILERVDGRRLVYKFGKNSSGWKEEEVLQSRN
# How it was run: as §1
# [18] = target: CRX (Homo sapiens, UniProt O43186 1-299); conditions: protein: recombinant; tags: N-terminal GST; dsDNA, one strand shown
# How it was run: as §1
# [19] = target: ETV1 (Homo sapiens, UniProt P50549 1-477); conditions: protein: recombinant; tags: N-terminal GST; dsDNA, one strand shown
# How it was run: as §1
# Sequence of ELF4 (Q99607 whole entry): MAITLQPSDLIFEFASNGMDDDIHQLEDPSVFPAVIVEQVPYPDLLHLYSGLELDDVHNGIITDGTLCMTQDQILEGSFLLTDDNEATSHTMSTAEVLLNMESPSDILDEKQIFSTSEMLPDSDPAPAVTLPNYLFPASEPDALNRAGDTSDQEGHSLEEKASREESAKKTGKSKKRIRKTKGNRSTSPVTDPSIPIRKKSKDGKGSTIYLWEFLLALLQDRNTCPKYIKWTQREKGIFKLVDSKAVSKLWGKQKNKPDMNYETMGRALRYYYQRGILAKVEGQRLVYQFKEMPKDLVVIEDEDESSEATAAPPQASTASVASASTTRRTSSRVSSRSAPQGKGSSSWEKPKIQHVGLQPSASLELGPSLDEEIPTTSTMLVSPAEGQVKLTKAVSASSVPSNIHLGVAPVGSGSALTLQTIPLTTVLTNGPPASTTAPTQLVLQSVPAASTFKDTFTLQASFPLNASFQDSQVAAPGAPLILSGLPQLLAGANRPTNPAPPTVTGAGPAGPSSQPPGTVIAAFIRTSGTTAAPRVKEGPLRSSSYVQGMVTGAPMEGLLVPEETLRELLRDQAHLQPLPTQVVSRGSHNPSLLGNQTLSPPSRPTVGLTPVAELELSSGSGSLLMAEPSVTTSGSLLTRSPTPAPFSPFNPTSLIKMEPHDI
# Sequence of CRX (O43186 whole entry): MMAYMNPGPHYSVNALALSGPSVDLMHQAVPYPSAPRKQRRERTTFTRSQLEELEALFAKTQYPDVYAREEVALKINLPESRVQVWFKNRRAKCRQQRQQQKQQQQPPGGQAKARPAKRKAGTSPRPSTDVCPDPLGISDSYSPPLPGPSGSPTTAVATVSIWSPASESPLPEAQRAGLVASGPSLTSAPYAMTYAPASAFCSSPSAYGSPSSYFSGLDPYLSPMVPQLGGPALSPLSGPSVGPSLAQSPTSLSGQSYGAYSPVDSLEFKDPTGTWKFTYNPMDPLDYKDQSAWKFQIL
# Sequence of ETV1 (P50549 whole entry): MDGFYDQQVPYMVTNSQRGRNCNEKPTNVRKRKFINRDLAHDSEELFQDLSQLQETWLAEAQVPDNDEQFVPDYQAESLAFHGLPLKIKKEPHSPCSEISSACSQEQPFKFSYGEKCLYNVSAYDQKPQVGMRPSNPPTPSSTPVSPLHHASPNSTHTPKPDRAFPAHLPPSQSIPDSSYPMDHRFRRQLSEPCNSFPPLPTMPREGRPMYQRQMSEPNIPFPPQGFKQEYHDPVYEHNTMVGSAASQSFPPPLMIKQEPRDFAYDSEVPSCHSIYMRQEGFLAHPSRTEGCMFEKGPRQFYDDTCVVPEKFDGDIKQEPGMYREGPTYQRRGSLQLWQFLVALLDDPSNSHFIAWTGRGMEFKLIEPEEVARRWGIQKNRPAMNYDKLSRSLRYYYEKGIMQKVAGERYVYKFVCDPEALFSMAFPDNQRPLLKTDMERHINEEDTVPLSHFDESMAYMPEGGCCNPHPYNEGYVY
# Sequence of SPIB (Q01892 whole entry): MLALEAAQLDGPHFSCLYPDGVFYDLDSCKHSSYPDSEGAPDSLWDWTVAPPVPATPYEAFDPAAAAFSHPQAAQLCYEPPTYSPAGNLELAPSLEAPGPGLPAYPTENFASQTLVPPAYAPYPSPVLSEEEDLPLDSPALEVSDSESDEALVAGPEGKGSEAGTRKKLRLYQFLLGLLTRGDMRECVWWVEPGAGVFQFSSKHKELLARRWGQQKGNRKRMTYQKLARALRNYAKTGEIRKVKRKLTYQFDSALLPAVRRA
# Sequence of ELF1 (P32519 whole entry): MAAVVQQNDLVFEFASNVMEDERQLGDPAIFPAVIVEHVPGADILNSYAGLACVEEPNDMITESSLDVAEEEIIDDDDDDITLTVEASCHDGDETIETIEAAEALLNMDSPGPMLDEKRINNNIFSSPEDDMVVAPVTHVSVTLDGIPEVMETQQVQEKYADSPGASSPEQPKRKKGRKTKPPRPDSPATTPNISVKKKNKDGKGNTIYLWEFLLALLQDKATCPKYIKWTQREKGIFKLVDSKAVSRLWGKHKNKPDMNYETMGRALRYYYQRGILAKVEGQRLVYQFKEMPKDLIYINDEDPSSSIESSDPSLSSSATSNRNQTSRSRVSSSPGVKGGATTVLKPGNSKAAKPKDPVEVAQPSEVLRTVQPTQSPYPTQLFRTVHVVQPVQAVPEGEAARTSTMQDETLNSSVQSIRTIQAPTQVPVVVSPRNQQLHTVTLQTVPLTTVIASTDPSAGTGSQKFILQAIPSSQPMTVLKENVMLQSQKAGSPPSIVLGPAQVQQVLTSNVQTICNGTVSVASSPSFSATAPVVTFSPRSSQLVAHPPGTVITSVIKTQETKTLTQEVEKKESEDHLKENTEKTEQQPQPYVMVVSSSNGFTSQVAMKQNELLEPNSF
# Sequence of ETV5 (P41161 whole entry): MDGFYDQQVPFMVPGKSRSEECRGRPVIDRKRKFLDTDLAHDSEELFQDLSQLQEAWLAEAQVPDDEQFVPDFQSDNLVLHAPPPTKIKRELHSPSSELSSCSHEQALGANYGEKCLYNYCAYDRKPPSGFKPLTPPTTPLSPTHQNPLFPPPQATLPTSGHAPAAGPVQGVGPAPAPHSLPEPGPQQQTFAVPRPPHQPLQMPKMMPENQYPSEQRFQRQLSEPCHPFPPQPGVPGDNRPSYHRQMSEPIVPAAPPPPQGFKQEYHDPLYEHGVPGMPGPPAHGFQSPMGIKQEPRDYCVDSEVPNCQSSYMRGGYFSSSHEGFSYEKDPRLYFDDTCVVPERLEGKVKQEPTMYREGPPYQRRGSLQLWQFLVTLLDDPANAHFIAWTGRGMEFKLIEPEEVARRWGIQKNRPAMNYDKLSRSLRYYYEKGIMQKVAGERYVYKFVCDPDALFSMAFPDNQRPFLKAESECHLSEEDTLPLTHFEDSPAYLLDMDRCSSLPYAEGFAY
# Sequence of HSF1 (Q00613 whole entry): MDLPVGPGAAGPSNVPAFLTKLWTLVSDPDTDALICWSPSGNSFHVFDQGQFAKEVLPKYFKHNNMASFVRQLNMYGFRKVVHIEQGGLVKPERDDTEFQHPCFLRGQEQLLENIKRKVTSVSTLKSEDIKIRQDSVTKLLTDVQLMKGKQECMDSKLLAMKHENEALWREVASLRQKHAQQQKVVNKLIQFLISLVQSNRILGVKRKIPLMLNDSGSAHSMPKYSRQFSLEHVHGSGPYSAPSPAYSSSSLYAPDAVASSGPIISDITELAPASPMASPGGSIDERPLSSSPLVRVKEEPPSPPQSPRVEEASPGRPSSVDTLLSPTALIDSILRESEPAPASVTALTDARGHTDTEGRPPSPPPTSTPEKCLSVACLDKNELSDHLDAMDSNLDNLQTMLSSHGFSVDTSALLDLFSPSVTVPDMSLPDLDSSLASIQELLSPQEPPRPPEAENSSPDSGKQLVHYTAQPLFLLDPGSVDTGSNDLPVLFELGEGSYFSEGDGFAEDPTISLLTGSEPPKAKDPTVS
sequence,measurement,setting,value
TTGATT,binding signal,[1],"1.48 fold enrichment (6-mer frequency, TF over GST control)"
same,binding signal,[2],"1.32 fold enrichment (6-mer frequency, TF over GST control)"
same,binding signal,[3],"1.31 fold enrichment (6-mer frequency, TF over GST control)"
same,binding signal,[4],"1.29 fold enrichment (6-mer frequency, TF over GST control)"
same,binding signal,[5],"1.29 fold enrichment (6-mer frequency, TF over GST control)"
same,binding signal,[6],"1.26 fold enrichment (6-mer frequency, TF over GST control)"
same,binding signal,[7],"1.18 fold enrichment (6-mer frequency, TF over GST control)"
same,binding signal,[8],"1.26 fold enrichment (6-mer frequency, TF over GST control)"
same,binding signal,[9],"1.2 fold enrichment (6-mer frequency, TF over GST control)"
same,binding signal,[10],"1.18 fold enrichment (6-mer frequency, TF over GST control)"
same,binding signal,[11],"1.14 fold enrichment (6-mer frequency, TF over GST control)"
same,binding signal,[12],"1.32 fold enrichment (6-mer frequency, TF over GST control)"
same,binding signal,[13],"1.35 fold enrichment (6-mer frequency, TF over GST control)"
same,binding signal,[14],"1.25 fold enrichment (6-mer frequency, TF over GST control)"
same,binding signal,[15],"1.29 fold enrichment (6-mer frequency, TF over GST control)"
same,binding signal,[16],"1.32 fold enrichment (6-mer frequency, TF over GST control)"
same,binding signal,[17],"1.25 fold enrichment (6-mer frequency, TF over GST control)"
same,binding signal,[18],"1.48 fold enrichment (6-mer frequency, TF over GST control)"
same,binding signal,[19],"1.27 fold enrichment (6-mer frequency, TF over GST control)"
